In the library only some 13% were active in any assay of this set; here they are far more common.
RAM network inh – blocks the yeast RAM network; AID 868; hit rate 1.8% among 190,000; S. cerevisiae dse1pr::URA3 reporter, 5-FOA growth OD615, 2 d; analog-sensitive cbk1-as2 kinase mutant strain; inhibition, % at 50 µM;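 active = inhibition above a set limit, 3 SD over mean compound inhibition, cut at about 8.4% in these data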;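 note: inhibition rescues growth on 5-FOA so higher OD means more RAM inhibition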
CHOP inh – CHOP inhibition in unfolded protein response. inhibition, % at 10 µM. hit rate 3.8% among 220,000. CHO-K1 CHOP-promoter luciferase, tunicamycin-induced, 15-18 h;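 active = compounds that reduced the stress-induced luciferase reporter signal by more than about 70% of percent inhibition, limit read from the data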
WT yeast gro inh – growth inhibition of WT yeast, mitochondrial fusion screen. mitochondrial fusion phenotypic screen, WT strain. inhibition, % at 10 µM. hit rate 2.1% among 190,000. AID 1362; in the data active = inhibition above about 58%; tested in S. cerevisiae
L major viab – reduces viability of Leishmania major promastigotes | hit rate 9% among 200,000 | resazurin fluorescence viability | inhibition, % at 10 µM; in the data active = inhibition above about 50%;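 note: promastigotes grown with compound for 44 hours at 28 °C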
Hits are given with their value; 0 = inactive; - = not tested or not shown.

SMILES	RAM network inh	CHOP inh	WT yeast gro inh	L major viab
O=C(NC12CC3CC(CC(C3)C1)C2)c1ccc(=O)oc1	8.7	0	0	0
CCC(=O)NC(=S)NNC(=O)c1ccc([N+](=O)[O-])cc1	0	0	0	97
CCCc1cc(=O)[nH]c(SCC(=O)Nc2cc(C)on2)n1	0	0	0	0
CCOc1ccc(S(N)(=O)=O)cc1-c1nc2c(C(C)(C)C)nn(C)c2c(=O)[nH]1	-	0	-	-
COc1cccc(NC(=S)N(CCN(C)C)Cc2cccs2)c1	0	0	0	0
CCCc1cc(C(=O)OC)c(NC(=O)CCCC(=O)O)s1	0	0	0	0
Cc1ccccc1SCCNC(=O)CCc1ccccc1	0	0	0	0
CC(=O)c1ccc(NC(=O)c2ccc(S(=O)(=O)N3CCCC3)cc2)cc1	0	0	0	98
CCCC(=O)Nc1cccc(-c2cn3cccnc3n2)c1	0	0	0	91
Oc1ccccc1Nc1nc(NCc2ccccc2)c2ccccc2n1	0	0	86	100
COc1ccc2cc(C(=O)C3CCCN(C(=O)c4snnc4C)C3)ccc2c1 (stereo not given)	0	0	0	0
O=C(N/N=C/c1cccc(F)c1)c1c(O)c2c([nH]c1=O)CCCC2	0	82	0	0
CN(C)S(=O)(=O)Oc1cc(Cl)ccc1C(=O)Nc1ccc(F)cc1F	0	0	0	0
C=CCc1ccccc1OCCNCCCOC	0	0	0	83
CCOC(=O)c1c(C)[nH]c(C(=O)CSc2nnc(-c3cccs3)n2Cc2ccccc2)c1C	0	79	0	0
O=C(O)CCC(=O)CCC(=O)c1ccccc1	0	0	0	0
Cc1ccc(Cc2cnc(NC(=O)c3ccco3)s2)cc1	0	0	0	0
O=C(Nc1ccccc1N1CCOCC1)c1cc(-c2ccncc2)nc2ccccc12	0	0	0	0
COc1ccc(CCNc2oc(COc3ccccc3)nc2C#N)cc1	0	0	0	0
Cc1ccc(NC(=O)NCC2CCN(Cc3cccc(Cl)c3)CC2)c(Cl)c1	0	0	0	84
Cc1cccc(-n2c(SCC(=O)N3CC(=O)Nc4ccccc43)nc3ccccc3c2=O)c1C	9.6	0	0	0
O=[N+]([O-])c1cccnc1NCCNc1ncc(C(F)(F)F)cc1Cl	0	75	0	0
COCC(=O)OC/C(O)=C(\C#N)c1nc2ccccc2[nH]1	-	0	-	-
CCc1ccc2nc(Nc3nc(COC)cc(=O)[nH]3)nc(C)c2c1	0	0	0	0
O=C(Nc1cccc(S(=O)(=O)N2CCOCC2)c1)c1ccc2ccccc2n1	-	0	-	-
SMILES	RAM network inh	CHOP inh	WT yeast gro inh	L major viab
COc1ccccc1NC(c1cccnc1)c1ccc2cccnc2c1O (stereo not given)	0	0	0	0
O=[N+]([O-])c1ccc2[nH]c3nc4ccccc4nc3c2c1	-	0	-	-
CCOc1cc(/C=N/NC(N)=S)cc(Br)c1OCc1ccccc1C	0	86	0	100
COc1ccc(N=C2SC(C(=O)N3CCN(c4ccc([N+](=O)[O-])cc4)CC3)CC(=O)N2C)cc1 (stereo not given)	0	0	0	52
CC(C)(C)c1csc(NC(=O)c2ccncc2)n1	0	0	0	0
COc1nc(Nc2nc3ccccc3c(=O)[nH]2)nc2ccc(C)cc12	-	88	-	-
O=C(Cn1cnc([N+](=O)[O-])n1)N/N=C/c1cccc2ccccc12	0	0	0	91
COc1ccc(/C(O)=C/c2nc3ccc(C(=O)NCCc4cccc(C)c4)cc3[nH]c2=O)cc1OC	0	73	0	0
Cc1ccc(C(=O)CSc2nnc(CNc3ccc(C)cc3C)o2)cc1	0	72	0	0
COc1cc(/C=C(\C#N)C(=O)Nc2ccc3c(c2)OCCO3)ccc1O	-	0	-	-
COc1ccc(Cl)cc1NC(=O)c1ccco1	0	0	0	64
CC(NC(=O)CCl)c1ccccc1Br (stereo not given)	-	0	-	-
CN(C)c1ccc(C=Nc2ccccc2)cc1	0	0	0	0
COc1ccccc1C(=O)Nc1ccc(Br)cc1C	0	0	0	0
CCN1C(=O)/C(=C\c2cn(-c3ccccc3)nc2-c2cccnc2)SC1=S	0	0	0	0
O=C(Oc1cccc2cccnc12)c1ccc(N2C(=O)C3C4CCC(C4)C3C2=O)cc1 (stereo not given)	0	0	0	99
CCN(CC)S(=O)(=O)c1ccc(N2CCCCC2)c(NC(=O)/C=C/c2cc(OC)c(OC)c(OC)c2)c1	0	0	0	69
CC1CC(C)CN(S(=O)(=O)c2ccc(C(=O)Nc3nnc(-c4cccs4)o3)cc2)C1 (stereo not given)	0	-	0	100
O=C(OC(C(=O)Nc1cc(Cl)cc(Cl)c1)c1ccccc1)C1=COCCO1 (stereo not given)	0	0	58.4	0
O=C(CNC(=O)c1ccccc1)OCc1cccc([N+](=O)[O-])c1	0	0	0	56
O=C(Nc1ccc(CN2CCOCC2)cc1)c1ccc(-c2ccc(Cl)cc2Cl)o1	0	0	0	73.5
Cc1ccc(N2C(=O)c3ccccc3C2Nc2cccnc2)nc1 (stereo not given)	0	0	0	69
Cc1cc(=O)n2c(C(=O)Nc3ccc(C(=O)OC(C)C)cc3)c(C(=O)Nc3ccccc3)sc2n1	0	96	0	0
CN1CCN(C(=O)C2=C[C@H](c3csc4ccccc34)C[C@H](OCCCCO)O2)CC1	0	0	0	0
COc1c(C)cc(C(=O)C2CCCN(Cc3cnc(N4CCOCC4)s3)C2)cc1C (stereo not given)	0	0	0	100
SMILES	RAM network inh	CHOP inh	WT yeast gro inh	L major viab
NC(=O)C1CCN(CC(=O)Nc2cccc(C(=O)Nc3cccc(C(F)(F)F)c3)c2)CC1	0	0	0	0
COC(=O)c1sc2ccccc2c1N	0	0	0	0
O=C(Nc1cc(C(F)(F)F)ccc1-n1cnc2ccccc21)c1ccccc1	0	0	0	0
COc1cc(NC(=S)NC(=O)c2ccco2)ccc1NC(=O)C(C)C	0	0	0	86
COc1ccccc1NS(=O)(=O)c1ccc(Cl)c(NC(=S)NC(=O)C2CCCC2)c1	0	0	0	0
CSCc1nnc(NC(=O)c2ccc(S(=O)(=O)N(CC(C)C)CC(C)C)cc2)o1	0	-	72	79
CC(=O)N(C(C)=O)N1C(=O)/C(=C/c2ccc(Cl)cc2)SC1=S	0	91	0	0
NS(=O)(=O)c1ccc(Cl)cc1[N+](=O)[O-]	-	0	-	-
CCCCCCCC[n+]1cccc(C(=O)N(CC)CC)c1	0	0	0	60.8
O=C(CCl)NN=C(c1ccccc1)c1ccccc1	0	0	0	100.3
Nc1nc(-c2ccccc2)c(-c2ccccc2)s1	0	0	0	0

Screening results deposited in PubChem BioAssay by several laboratories.
